From PubChem BioAssay (EPA / NIEHS) come the findings set out here.

Each structure is given as a SMILES string. Where “and” joins values, the source holds several entries; their conditions need not be identical. Identical values can stand only once. Records with an inconclusive call do not appear. Some structures have more than one record in an assay (separate samples or runs), and their calls can disagree. Calls of active or inactive are those of the source. Rule for the calls, unless noted: active = hit-call score of the fitted dose curve at least 0.9, where 1 is the maximum; inactive = score below 0.9.

For assay [1], the target named is Estrogen receptor (Homo sapiens) (UniProt P03372). The assay is described as follows: CCTE_Deisenroth_AIME_384WELL_LUC_Active: CCTE's 384-well Estrogen Receptor Transactivation Assay with AIME metabolic competence (ERTA luciferase; metabolism positive), Deisenroth Lab (AID 2284030; active = hit-call score of the fitted dose curve at least 0.9, where 1 is the maximum). In outline:
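VM7Luc4E2 breast cells were given, for 24 hours, medium pre-incubated for 2 hours with parent chemical (0.002-200 uM, 10 concentrations) and alginate-encapsulated phenobarbital/beta-naphthoflavone-induced rat hepatic S9. Luciferase gain of signal was fitted against 17beta-estradiol; n=4 or more.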

Assay [2] is described as follows: CCTE_Deisenroth_AIME_384WELL_CTox_Active: Cytotoxicity Assessment (CTOX) in CCTE's 384-well Estrogen Receptor Transactivation Assay with AIME metabolic competence (metabolism positive), Deisenroth Lab (AID 2284037; active = hit-call score of the fitted dose curve at least 0.9, where 1 is the maximum;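 note: chemicals first conditioned 2 h by alginate-bound induced rat liver S9 before cells; activity means signal loss indicating cell death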). In short, it runs like this: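 Chemicals pre-incubated 2 hours with alginate-immobilised phenobarbital/beta-naphthoflavone-induced male Sprague Dawley rat liver S9, then conditioned medium applied 24 hour to VM7Luc4E2 cells. Viability by fluorogenic protease substrate; 10-point series 0.002 - 200 uM.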

Assay [3] can be described thus: CCTE_Deisenroth_AIME_384WELL_CTox_Inactive: Cytotoxicity Assessment (CTOX) in CCTE's 384-well Estrogen Receptor Transactivation Assay without AIME metabolic competence (metabolism negative), Deisenroth Lab (AID 2284039; active = hit-call score of the fitted dose curve at least 0.9, where 1 is the maximum;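 note: cell viability via live-cell protease substrate cleaved to fluorescent probe; cells exposed 24 h to medium preincubated 2 h with alginate-water beads without S9; loss of fluorescence signal means loss of viability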). In short, it runs like this:
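Fluorescent protease-substrate viability readout after 24 h exposure of VM7Luc4E2 cells to conditioned medium. Chemicals (0.002–200 uM) first sat 2 h over alginate-water beads, no S9. Data fitted bidirectionally, loss of signal meaning viability loss.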

The nature of assay [4]: CCTE_Shafer_MEA_dev_firing_rate_mean: CCTE's Neural Network Formation Assay for Mean Firing Rate, Shafer Lab (AID 2284031).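 For AC50: curve fitted for loss of firing so AC50 reflects decreased mean firing rate.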 In short, it runs like this: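 Rat primary cortical neurons were seeded on multielectrode arrays and treated from plating through day 12, with redosing at each feed. Spontaneous spiking was recorded four times; mean firing rate AUC was fitted downward against DMSO.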

The nature of assay [5]: CCTE_Shafer_MEA_dev_per_burst_spike_percent: CCTE's Neural Network Formation Assay for Percent of Spikes in a Burst, Shafer Lab (AID 2284032).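 For AC50: fitted as a decrease in burst spike percentage below DMSO baseline.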 In outline: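 Rat primary cortical neurons on 16-electrode MEA wells, dosed from plating day 0 for 12 days with renewal on DIV 5 and 9; spikes-in-bursts percentage averaged over bursting electrodes, collapsed as AUC across days 5, 7, 9, 12; loss direction versus DMSO.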

Assay [6] is described as follows: CCTE_Shafer_MEA_dev_active_electrodes_number: CCTE's Neural Network Formation Assay for Number of Active Electrodes, Shafer Lab (AID 2284040; active = hit-call score of the fitted dose curve at least 0.9, where 1 is the maximum;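 for AC50: potency for loss of active electrodes versus DMSO so lower counts are hits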). In outline: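 Primary rat cortical neurons on 16-electrode MEA wells, exposed from day 0 through day 12 with compound renewed at DIV 5 and 9 feeds. Active electrodes (mean firing ≥5 spikes/min) counted at DIV 5, 7, 9, 12; trapezoidal AUC across days, loss-of-signal versus DMSO.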

A short description of assay [7]: CCTE_Shafer_MEA_dev_burst_rate: CCTE's Neural Network Formation Assay for Burst Rate, Shafer Lab (AID 2284042).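 For AC50: potency for loss of burst rate below DMSO control.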 In short, it runs like this: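 Exposure ran continuously over 12 days of network development in rat cortical cultures, with compound refreshed during full media changes on DIV 5 and 9. Single-electrode bursts per recording time, well-mean over active electrodes, trapezoidal AUC across days 5–12, fitted downward relative to DMSO.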

The nature of assay [8]: CCTE_Shafer_MEA_dev_bursting_electrodes_number: CCTE's Neural Network Formation Assay for Number of Bursting Electrodes, Shafer Lab (AID 2284043; active = hit-call score of the fitted dose curve at least 0.9, where 1 is the maximum;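 for AC50: potency is for loss of bursting electrodes relative to DMSO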). In outline:
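Primary rat cortical neurons plated on 16-electrode MEA wells, exposed from day 0 with compound renewed at DIV 5 and 9. Electrodes bursting ≥1 burst per 2 min counted on days 5, 7, 9 and 12; trapezoidal AUC across days, fitted for loss versus DMSO.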

Assay [9] can be described thus: CCTE_Shafer_MEA_dev_per_burst_interspike_interval: CCTE's Neural Network Formation Assay for Burst Interspike Interval, Shafer Lab (AID 2284044).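 For AC50: potency for a decrease of within-burst interspike interval below DMSO level.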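 Note: mean spike spacing inside bursts as AUC over recordings on days 5 7 9 12.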 In short, it runs like this:
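Mean interspike interval within single-electrode bursts, averaged over bursting electrodes, from rat cortical cultures on MEA plates recorded on days 5, 7, 9 and 12. Continuous compound exposure from plating; trapezoidal AUC fitted downward relative to DMSO.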

Assay [10] in a line: CCTE_Shafer_MEA_dev_burst_duration_mean: CCTE's Neural Network Formation Assay for Mean Burst Duration, Shafer Lab (AID 2284045).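 For AC50: curve fitted for loss meaning shorter burst duration than DMSO.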 In short, it runs like this:
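Primary rat cortical neurons on 48-well 16-electrode MEA plates, exposed from day 0 with renewal at DIV 5 and 9; spontaneous activity recorded on days 5, 7, 9, 12. Well-mean burst duration across bursting electrodes, collapsed as trapezoidal AUC; DMSO baseline.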

Assay [11] is described as follows: CCTE_Shafer_MEA_dev_interburst_interval_mean: CCTE's Neural Network Formation Assay for Mean Interburst Interval, Shafer Lab (AID 2284046).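 Note: curve fitted for decrease in interburst interval relative to DMSO.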 In short, it runs like this: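 Primary rat cortical neurons on PEI-coated 48-well MEA plates (laminin added with cells at plating) (16 electrodes/well), exposed from plating day 0 with renewal at DIV 5 and 9. Mean inter-burst interval averaged over bursting electrodes, AUC across days 5, 7, 9, 12; DMSO baseline.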

Assay [12] in a line: CCTE_Shafer_MEA_dev_inter_network_spike_interval_mean: CCTE's Neural Network Formation Assay for Mean Inter-network Spike Interval, Shafer Lab (AID 2284047).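 For AC50: potency for a decrease in mean inter-network spike interval below DMSO.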 In outline: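 Mean time between consecutive network-spike peaks, recorded extracellularly (adaptive spike detection) on DIV 5, 7, 9 and 12, summarized as trapezoidal AUC. Rat cortical cultures on MEAs dosed continuously days 0–12, re-dosed at feeds; loss-of-signal fit relative to DMSO.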

A short description of assay [13]: CCTE_Shafer_MEA_dev_network_spike_number: CCTE's Neural Network Formation Assay for Number of Network Spikes, Shafer Lab (AID 2284048).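 For AC50: fit as a loss of signal meaning fewer network spikes than DMSO.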 In short, it runs like this:
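Primary rat cortical neurons on PEI/laminin 48-well MEA plates, dosed from plating day 0 for 12 days, renewed at DIV 5 and 9. Network spike counts recorded DIV 5, 7, 9, 12, collapsed as trapezoidal AUC; DMSO baseline.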

Assay [14] can be described thus: CCTE_Shafer_MEA_dev_network_spike_peak: CCTE's Neural Network Formation Assay for Mean Number of Electrodes in Network Spike, Shafer Lab (AID 2284049).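 For AC50: fitted for loss of signal meaning fewer electrodes in network spikes than DMSO.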 In outline:
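Network-spike peak electrode count from recordings on days 5, 7, 9 and 12 was combined as trapezoidal area under the curve. Rat cortical cultures were treated continuously from plating, with compound renewed at each feed (DIV 5, 9); fits versus DMSO.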

Assay [15] is described as follows: CCTE_Shafer_MEA_dev_network_spike_duration_std: CCTE's Neural Network Formation Assay for Standard Deviation of Network Spike Duration, Shafer Lab (AID 2284052).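 Note: hits are decreases in network spike duration SD versus DMSO vehicle.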 In outline:
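Network spike duration variability was collapsed across recordings on days 5, 7, 9 and 12 by trapezoidal area-under-curve and fitted downward against DMSO. Cultures were rat cortical neurons on PEI-coated MEA plates, dosed continuously from plating, refed with compound DIV 5/9.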

The nature of assay [16]: CCTE_Shafer_MEA_dev_per_network_spike_spike_number_mean: CCTE's Neural Network Formation Assay for Mean Number of Spikes in a Network Spike, Shafer Lab (AID 2284053).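 For AC50: fitted as decrease in spikes per network spike relative to DMSO.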 In short, it runs like this: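 Mean spike count within each network spike, taken in a 0.05 s window at its peak, was recorded on days 5, 7, 9 and 12 and integrated as trapezoidal area under the curve. Rat cortical cultures on MEA plates received continuous compound from day 0, refreshed at medium changes on DIV 5 and 9.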

Assay [17] is described as follows: CCTE_Shafer_MEA_dev_per_network_spike_spike_percent: CCTE's Neural Network Formation Assay for Percent of Spikes in a Network Spike, Shafer Lab (AID 2284054). In outline: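 Rat primary cortical neurons were grown on 48-well MEA plates (16 electrodes/well), exposed from plating day 0 through day 12, with treatment renewed on DIV 5 and 9. Percent of spikes within 0.05 s network-spike peaks was measured, summarised as AUC across days 5, 7, 9, 12.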

The subject of another assay is DIO2 (gene 1734). The experiment in a line: CCTE_GLTED_hDIO2: CCTE's human Deiodinase 2 (DIO2) Inhibition Assay, Great Lakes Toxicology and Ecology Division (GLTED) Lab (AID 2284050; active = hit-call score of the fitted dose curve at least 0.9, where 1 is the maximum). In outline:
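hDIO2 enzyme + test chem, 3 h → free iodide from substrate; step 2: Sandell-Kolthoff (Ce IV reduction by As, iodide-catalysed), spectrophotometric read. Triplicate plates; DMSO = baseline.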

In a further assay the test system is DIO3 (gene 1735). The experiment in a line: CCTE_GLTED_hDIO3: CCTE's human Deiodinase 3 (DIO3) Inhibition Assay, Great Lakes Toxicology and Ecology Division (GLTED) Lab (AID 2284055; active = hit-call score of the fitted dose curve at least 0.9, where 1 is the maximum;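 note: potency is for inhibition seen as loss of released iodide signal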). In short, it runs like this: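 Absorbance from the Sandell-Kolthoff reaction reports iodide released by human DIO3 during a 3-hour incubation with chemical. Inhibition scored as signal loss against DMSO controls.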

Chain of Estrogen receptor (Homo sapiens) (P03372 whole entry, looked up): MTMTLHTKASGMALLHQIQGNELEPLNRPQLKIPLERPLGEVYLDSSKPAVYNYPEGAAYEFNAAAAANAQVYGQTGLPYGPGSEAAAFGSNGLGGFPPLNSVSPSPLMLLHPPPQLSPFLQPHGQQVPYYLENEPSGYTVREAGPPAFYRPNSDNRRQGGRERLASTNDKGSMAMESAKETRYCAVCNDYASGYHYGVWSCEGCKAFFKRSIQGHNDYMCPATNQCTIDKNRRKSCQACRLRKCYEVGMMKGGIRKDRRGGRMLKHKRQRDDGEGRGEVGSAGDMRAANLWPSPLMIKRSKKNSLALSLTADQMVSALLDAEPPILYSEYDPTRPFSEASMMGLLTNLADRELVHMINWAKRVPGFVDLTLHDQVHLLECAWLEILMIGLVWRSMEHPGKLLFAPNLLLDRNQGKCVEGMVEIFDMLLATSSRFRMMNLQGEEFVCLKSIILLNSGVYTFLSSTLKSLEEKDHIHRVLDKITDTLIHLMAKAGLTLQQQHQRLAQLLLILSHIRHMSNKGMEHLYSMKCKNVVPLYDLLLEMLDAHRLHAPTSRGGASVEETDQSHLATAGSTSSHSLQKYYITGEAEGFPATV

For `CC(C)N1C(=O)N(c2ccccc2)CSC1=NC(C)(C)C`, the compound was classed as inactive in assay [1], in [2] and in assay [3].
For the compound `CC(C)Oc1cccc(NC(=O)c2ccccc2C(F)(F)F)c1`, the compound was called inactive in [2] and in assay [3].
As to `CCCN(CC)CC1COC2(CCC(C(C)(C)C)CC2)O1` (configuration not stated), the AC50 in assay [4] is 66 nM (active); in assay [5], 335 nM (active); in assay [6], 246 nM (active); in assay [7], 136 nM (active); in assay [8], 223 nM (active); in assay [9], 234 nM (active). Besides, the AC50 in [10] was 157 nM (active); in [11], 325 nM (active); in assay [12] it was 257 nM (active); in [13], 93.3 nM (active); in assay [14] it was 305 nM (active); in assay [15], 66.2 nM (active). In addition, the concentration at half-maximal activity (AC50) was 272 nM (active) in assay [16] and 266 nM (active) in assay [17].
As to `N#CN=C1SCCN1Cc1ccc(Cl)nc1`, the compound was called inactive in assay [4], in [5], in assay [6], in assay [7], in assay [8] and in [9]. The compound was classed as inactive in [10], in assay [11], in assay [12], in assay [13], in assay [14] and in assay [15]. Also, the result in [16] and in assay [17] was inactive.
Consider `CCCCC(O)(Cn1cncn1)c1ccc(Cl)cc1Cl` (configuration not stated), for which the AC50 in assay [2] was 162000 nM (active); in assay [3] it was 100000 nM (active).
Turning to `CS(=O)(=O)c1ccc(C(=O)C2C(=O)CCCC2=O)c([N+](=O)[O-])c1`, the outcome in assay [4], in assay [5], in [6], in assay [7], in assay [8] and in assay [9] was inactive. In addition, the result in assay [10], in [11], in assay [12], in [13], in assay [14] and in assay [15] was inactive. Further, the compound was called inactive in [16] and in assay [17]. Besides, the half-maximal activity concentration (AC50) was 24800 nM (active) with DIO2 (gene 1734) and 46300 nM (active) with DIO3 (gene 1735).
Regarding `CC1(C)C(C(=O)OC(C#N)c2cccc(Oc3ccccc3)c2)C1(C)C` (configuration not stated), the compound was called inactive in assay [4], in assay [7], in assay [10], in assay [11] and in [15]. Moreover, the AC50 in assay [5] was 12600 nM (active); in assay [6], 19000 nM (active); in assay [8] it was 15400 nM (active); in assay [9], 18500 nM (active); in assay [12], 2560 nM (active); in assay [13] it was 515 nM (active). For the same compound, the values for the AC50 in [14], in assay [16] and in assay [17] were 13500 nM (active), 10000 nM (active) and 4540 nM (active), respectively.
With `CCCC(=NOCC)C1=C(O)CC(CC(C)SCC)CC1=O` (configuration not stated), the outcome in assay [1] and in assay [3] was inactive.
Consider `Cc1c(COC(=O)[C@@H]2[C@H](/C=C(\Cl)C(F)(F)F)C2(C)C)cccc1-c1ccccc1`, for which the AC50 is 847 nM (active) and 2.07 µM (active) in [4]; 1.65 µM (active) and 1.51 µM (active) in assay [5]; 2.84 µM (active) and 3.36 µM (active) in assay [6]; 768 nM (active) and 2.7 µM (active) in [7]; 1.56 µM (active) and 1.65 µM (active) in assay [8]; 3.23 µM (active) and 3.43 µM (active) in assay [9]. The AC50 was 2.29 µM (active) and 1.75 µM (active) in assay [10]; 2.8 µM (active) and 2.26 µM (active) in assay [11]; 2300 nM (active) in assay [12]; 91.2 nM (active) and 495 nM (active) in assay [13]; 1.51 µM (active) and 1.19 µM (active) in assay [14]; 2.29 µM (active) and 2.33 µM (active) in assay [15]. Moreover, the AC50 in assay [16] was 665 nM (active) and 864 nM (active); in assay [17], 440 nM (active) and 649 nM (active). The compound was called inactive in assay [12].
